From a collection of fitness landscapes (doi:10.1126/science.1257360)
The full ranking holds about 140,000 sequences; the median of “enrichment ratio after two sorts for PhoP signalling” is about 0, and the highest 2% start at about 11. The full list was thinned out, with the highest values kept by preference.

B1: PhoQ; a variant is named by its letters at X, in order, P23837 (parent)
chain: MKKLLRLFFPLSLRVRFLLATAAVVLVLSLAYGMVALIGYSVSFDKTTFRLLRGESNLFYTLAKWENNKLHVELPENIDKQSPTMTLIYDENGQLLWAQRDVPWLMKMIQPDWLKSNGFHEIEADVNDTSLLLSGDHSIQQQLQEVREDDDDAEMTHSVAVNVYPATSRMPKLTIVVVDTIPVELKSSYMVWSWFIYVLSANLLLVIPLLWVAAWWSLRPIEALAKEVRELEEHNRELLNPATTRELTSLVRNLNRLLKSERERYDKYRTTLTDLTHSLKTPLXXLQXXLRSLRSEKMSVSDAEPVMLEQISRISQQIGYYLHRASMRGGTLLSRELHPVAPLLDNLTSALNKVYQRKGVNISLDISPEISFVGEQNDFVEVMGNVLDNACKYCLEFVEISARQTDEHLYIVVEDDGPGIPLSKREVIFDRGQRVDTLRPGQGVGLAVAREITEQYEGKIVAGESMLGGARMEVIFGRQHSAPKDE

Variants of: B1
Assay: enrichment ratio after two sorts for PhoP signalling (ratio (wild type AVST 3.29)); higher = more functional
Conditions: with PhoP (E. coli)

Variant | enrichment ratio
HWKG | ≤ 0.25
HYVN | ≤ 0.25
FNKS | ≤ 0.25
WKFR | ≤ 0.25
VMIH | ≤ 0.25
FQCV | ≤ 0.25
TTTM | 19.4
KYCL | ≤ 0.25
SICM | 14.4
GTTM | 4.35
KYTM | ≤ 0.25
SICL | 11.3
SIRL | ≤ 0.25
WICM | ≤ 0.25
SITM | 22.9
YTTM | 8.49
SRTM | 1.44
KYCM | ≤ 0.25
NSAY | ≤ 0.25
MERT | ≤ 0.25
IMPC | ≤ 0.25
AHIW | ≤ 0.25
YHGK | ≤ 0.25
MHLE | ≤ 0.25

Variant | enrichment ratio
TWGP | ≤ 0.25
GSVG | ≤ 0.25
SICQ | 27.6
KYCQ | ≤ 0.25
SIPM | 19.8
QETM | ≤ 0.25
SIGQ | 10.4
KYPM | ≤ 0.25
SIPA | 0.817
LTTM | ≤ 0.25
STTM | 14.3
VWYY | ≤ 0.25
EDMQ | ≤ 0.25
VNHC | ≤ 0.25
AYRQ | ≤ 0.25
YGPP | ≤ 0.25
IQKL | ≤ 0.25
GASY | ≤ 0.25
SPIT | ≤ 0.25
AGYW | ≤ 0.25
NSLH | ≤ 0.25
KYLH | ≤ 0.25
SSLH | 11.4
SPLH | ≤ 0.25

Variant | enrichment ratio
STLH | 12.2
LTLH | ≤ 0.25
ITLH | ≤ 0.25
SYLH | 0.355
ATLH | 11.5
SELH | 19.4
KSLH | ≤ 0.25
SRLH | ≤ 0.25
ASPV | 0.706
LLVM | ≤ 0.25
PRDH | ≤ 0.25
IQGR | ≤ 0.25
RVGK | ≤ 0.25
TQAC | 4.85
VIMQ | ≤ 0.25
WTKP | ≤ 0.25
ENII | ≤ 0.25
TTLH | 19.7
GTLH | 8.02
YTLH | 0.617
MYEQ | ≤ 0.25
YGLT | 7.13
SLLV | 6.62
EQLV | ≤ 0.25

Variant | enrichment ratio
YGLA | 12.8
TELV | 25.1
SILV | 2.22
YGLS | 7.31
TQLV | 26.3
QELV | ≤ 0.25
NELV | 2.93
SELV | 19.5
NQLV | ≤ 0.25
WPNN | ≤ 0.25
YKHG | ≤ 0.25
AFWQ | ≤ 0.25
GIFI | ≤ 0.25
TQRG | ≤ 0.25
LAFQ | 2.23
NEYD | ≤ 0.25
EVIK | ≤ 0.25
QFDL | ≤ 0.25
MRMI | ≤ 0.25
SINK | 1.25
RMYK | ≤ 0.25
TTLV | 17.9
YYLV | ≤ 0.25
ATLV | 12.7

Variant | enrichment ratio
MIHK | ≤ 0.25
YTLV | 15.7
LTLV | 1.55
FTLV | 10.2
CTLV | 0.326
ITLV | 7.88
GTLV | 7.85
MFLV | ≤ 0.25
MILV | 13
FHSF | ≤ 0.25
HDGN | ≤ 0.25
TQVH | 8.69
LPSI | ≤ 0.25
ANRW | ≤ 0.25
MCHW | ≤ 0.25
GFAN | ≤ 0.25
KGPY | ≤ 0.25
NSLV | 2.78
SKHK | ≤ 0.25
KSLV | ≤ 0.25
SFLV | 1.19
FSLV | 8.86
SALV | 14.6
TSLV | 14.6

Variant | enrichment ratio
SKLV | 12
KQLV | ≤ 0.25
SSLV | 16.8
DLQF | ≤ 0.25
PGYR | ≤ 0.25
QDIQ | ≤ 0.25
RNIE | ≤ 0.25
YSWN | ≤ 0.25
IQID | ≤ 0.25
LDQS | ≤ 0.25
KYLV | ≤ 0.25
QPLV | ≤ 0.25
DPLV | ≤ 0.25
MMLV | ≤ 0.25
YGLV | 13.5
NFLV | ≤ 0.25
STLV | 15.4
SQLV | 11.8
MPLV | ≤ 0.25
MELV | 18.1
SYLV | 0.334
SPLV | ≤ 0.25
ITPL | ≤ 0.25
WHNG | ≤ 0.25

Variant | enrichment ratio
TSSF | 9.67
YPTT | ≤ 0.25
ISMW | ≤ 0.25
FIHY | ≤ 0.25
QLFD | 3.39
HRQG | ≤ 0.25
YGDM | 0.798
YGWM | ≤ 0.25
YGLM | 13
HFAL | ≤ 0.25
SCRE | ≤ 0.25
DVLL | ≤ 0.25
TESE | 20
SLSE | 1.48
TASE | 11.3
QESE | ≤ 0.25
NESE | ≤ 0.25
AISE | 2.44
RISE | ≤ 0.25
KASE | ≤ 0.25
NASE | ≤ 0.25
DDSE | 1.96
SESE | 24.9
TISE | 24.4

Variant | enrichment ratio
HLPY | ≤ 0.25
MSKE | ≤ 0.25
YPSK | ≤ 0.25
TVFP | ≤ 0.25
VDTN | ≤ 0.25
NVSE | ≤ 0.25
LNSE | ≤ 0.25
SRSE | ≤ 0.25
GNSE | ≤ 0.25
SDSE | ≤ 0.25
SPSE | ≤ 0.25
SISE | 12.6
DPSE | ≤ 0.25
SNSE | 16.4
TVSE | 14.1
SQSE | 11.4
KYSE | ≤ 0.25
FFRE | ≤ 0.25
EVVH | ≤ 0.25
TGPK | ≤ 0.25
GKHW | ≤ 0.25
FNVA | ≤ 0.25
KTII | ≤ 0.25
GGSE | ≤ 0.25

Variant | enrichment ratio
TGSE | 7.38
SGSE | 15.4
IEKG | ≤ 0.25
LARL | ≤ 0.25
SSPS | ≤ 0.25
YHLR | ≤ 0.25
MSYK | ≤ 0.25
MSCI | 16.7
MSCA | 0.541
MSWM | 23.7
MSGM | 6.76
MSTA | ≤ 0.25
MSYD | ≤ 0.25
MSYI | 12.1
MSPM | ≤ 0.25
MSPI | ≤ 0.25
MSWI | 14.1
MSCS | 0.763
KTWF | ≤ 0.25
YIVR | ≤ 0.25
DSYR | ≤ 0.25
WDLV | ≤ 0.25
SPGS | ≤ 0.25
AEGC | 2.22

Variant | enrichment ratio
MSFY | 12.3
MAFL | 12.9
MSSF | 0.41
MSSM | 11.9
KSFY | ≤ 0.25
MSAS | 12.6
NAFL | 0.25
MSAT | 7.26
WIAS | ≤ 0.25
MSFD | ≤ 0.25
MSQM | ≤ 0.25
KAFL | ≤ 0.25
PAHY | ≤ 0.25
AKLK | ≤ 0.25
MEND | ≤ 0.25
PTHW | ≤ 0.25
AVIT | 1.3
MIMD | ≤ 0.25
LLDF | ≤ 0.25
NAWF | ≤ 0.25
PFLK | ≤ 0.25
RPFK | ≤ 0.25
MSFA | 2.31
MSLA | 5.33

Variant | enrichment ratio
MSLM | 15.9
MSGI | 17.5
MSHP | ≤ 0.25
MSGD | ≤ 0.25
MSHQ | 12
MSLF | 1.86
MSTC | 1.5
MSTD | ≤ 0.25
MSFC | 14.1
MSGR | ≤ 0.25
IAPP | ≤ 0.25
NMIK | ≤ 0.25
DCGT | ≤ 0.25
EMPS | ≤ 0.25
NEEL | ≤ 0.25
MHMN | ≤ 0.25
NGVW | ≤ 0.25
MRHM | ≤ 0.25
MSGG | ≤ 0.25
MSFL | 13.3
MSHM | 22
MSTI | 18.2
MSLY | 0.424
MSGA | 0.29

Variant | enrichment ratio
MSCF | 1.71
KSHM | ≤ 0.25
MSGQ | 14.3
KSFL | ≤ 0.25
MEFL | 8.98
SKYM | ≤ 0.25
CCSC | ≤ 0.25
FTRK | ≤ 0.25
MDDW | ≤ 0.25
ADPG | ≤ 0.25
VPPG | ≤ 0.25
LIYG | ≤ 0.25
MSWL | 14.4
MSTW | ≤ 0.25
MSCE | ≤ 0.25
MSEL | ≤ 0.25
MSRL | ≤ 0.25
MSCV | 15.3
GKQS | ≤ 0.25
SDCI | 4.22
QYNK | ≤ 0.25
GGPL | ≤ 0.25
SNVY | 1.11
AAII | 12.4

Variant | enrichment ratio
KAII | ≤ 0.25
NAII | ≤ 0.25
KKII | ≤ 0.25
ADII | 1.41
AKII | 13.6
DMTW | ≤ 0.25
IQGQ | ≤ 0.25
GIPQ | ≤ 0.25
YTSL | ≤ 0.25
CVSL | ≤ 0.25
CTSL | 11.6
KQSL | ≤ 0.25
GTSL | 9.63
TTSL | 17.6
TVPF | ≤ 0.25
QVGW | 2.43
EDEG | ≤ 0.25
FEDM | ≤ 0.25
